According to PubChem BioAssay:
The source made the active and inactive calls.

Legend:
[1] = optical density shifts of acrAB sulA E. coli – strain DRC41, OD650, 48 h, E. coli filamentation inducer project, primary screen (AID 1152); conditions: higher = more signal, called active from +8 up or from −8 down;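 note: E. coli MC1000 strain DRC41 lacking acrAB efflux pump and sulA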
[2] = probe aLefty1 binding on compound microarray – biochemical, small-molecule microarray, 635/667 nm fluorescence, primary screen (AID 1153); conditions: higher = more signal;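 note: score merges spot fluorescence with signal-to-noise ratio from the scanned slide images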
[3] = plasmodial surface anion channel blockers, osmotic lysis – cell-based, P. falciparum Indochina, OD700, 1 h, primary screen (AID 1154); conditions: P. falciparum Indochina infected RBC osmotic lysis, higher = more signal, called active from +8 up or from −8 down
[4] = plasmodial surface anion channel blockers, osmotic lysis – cell-based, P. falciparum Indochina, OD700, 2 h, primary screen (AID 1155);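 note: lysis reports solute entry through the parasite surface anion channel PSAC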; conditions: P. falciparum Indochina infected erythrocytes, higher = more signal, called active from +8 up or from −8 down
[5] = changes in parasitized red cell lysis, either direction – P. falciparum Indochina, OD700, 3 h, PSAC antagonist project, primary screen (AID 1156); conditions: P. falciparum-infected erythrocytes, osmotic lysis, higher = more signal, called active from +8 up or from −8 down
[6] = plasmodial surface anion channel blockers, osmotic lysis – cell-based, P. falciparum Indochina, OD700, 18 h, primary screen (AID 1157); conditions: P. falciparum Indochina infected erythrocytes, osmotic lysis OD700, 18 h; higher = more signal, called active from +8 up or from −8 down
[7] = S6 kinase pathway phospho-S6 level changes – cell-based, A549, cytoblot, luminescence, serum-stimulated, primary screen (AID 1158); conditions: 5 h, higher = more signal;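 note: serum-stimulated A549 lung adenocarcinoma cells; signal is phosphorylated S6 detected by cytoblot immunostaining with HRP secondary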
[8] = biological target: NADPH oxidase 2 (Homo sapiens) (UniProt P04839); experiment: compounds shifting NOX2 Amplex Red fluorescence – cell-based, HEK293-NOX2, PMA-stimulated, NOX inhibitor project, primary screen (AID 1159); conditions: 45 min, higher = more signal, called active from +8 up or from −8 down; note: test concentration not given here
NADPH oxidase 2 (Homo sapiens), sequence (P04839 whole entry, looked up): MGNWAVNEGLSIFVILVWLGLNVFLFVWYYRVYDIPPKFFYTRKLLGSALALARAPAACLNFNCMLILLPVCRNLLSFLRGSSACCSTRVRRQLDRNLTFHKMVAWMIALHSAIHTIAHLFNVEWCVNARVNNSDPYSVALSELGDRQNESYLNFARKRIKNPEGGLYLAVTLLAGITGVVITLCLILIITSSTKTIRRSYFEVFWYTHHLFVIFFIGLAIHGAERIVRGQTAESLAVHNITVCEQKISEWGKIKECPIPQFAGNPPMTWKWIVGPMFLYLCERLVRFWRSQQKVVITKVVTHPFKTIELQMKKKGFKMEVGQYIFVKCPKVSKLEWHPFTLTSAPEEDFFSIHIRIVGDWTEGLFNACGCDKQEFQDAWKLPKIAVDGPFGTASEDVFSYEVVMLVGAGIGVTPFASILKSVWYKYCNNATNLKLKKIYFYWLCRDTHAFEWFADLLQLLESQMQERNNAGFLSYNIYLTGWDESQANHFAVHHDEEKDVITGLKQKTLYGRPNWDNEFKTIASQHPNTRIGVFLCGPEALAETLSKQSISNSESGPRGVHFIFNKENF

[9] = biological target: NADPH oxidase 4 (Homo sapiens) (UniProt Q9NPH5); experiment: compounds shifting NOX4 Amplex Red fluorescence – cell-based, HEK293-NOX4, tetracycline-induced, NOX inhibitor project, primary screen (AID 1160); conditions: HEK293-NOX4, Amplex Red H2O2 fluorescence, 45 min; higher = more signal, called active from +8 up or from −8 down
NADPH oxidase 4 (Homo sapiens), sequence (Q9NPH5 whole entry, looked up): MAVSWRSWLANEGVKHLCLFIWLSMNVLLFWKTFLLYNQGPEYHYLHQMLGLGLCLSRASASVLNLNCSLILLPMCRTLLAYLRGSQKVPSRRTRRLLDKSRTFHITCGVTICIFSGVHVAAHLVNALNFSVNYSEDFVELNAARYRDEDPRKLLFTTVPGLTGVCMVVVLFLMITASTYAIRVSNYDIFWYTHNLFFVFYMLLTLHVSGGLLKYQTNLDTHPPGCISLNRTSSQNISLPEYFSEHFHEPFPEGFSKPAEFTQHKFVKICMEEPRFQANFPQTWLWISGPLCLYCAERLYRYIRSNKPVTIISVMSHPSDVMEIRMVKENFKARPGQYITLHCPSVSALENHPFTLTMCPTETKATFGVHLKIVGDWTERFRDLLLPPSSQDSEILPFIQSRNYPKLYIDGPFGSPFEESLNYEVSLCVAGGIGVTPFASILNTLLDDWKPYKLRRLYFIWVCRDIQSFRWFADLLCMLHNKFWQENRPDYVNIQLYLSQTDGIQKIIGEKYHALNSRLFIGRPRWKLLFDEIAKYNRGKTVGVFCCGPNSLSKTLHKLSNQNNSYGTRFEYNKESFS

[10] = biological target: NADPH oxidase 5 (Homo sapiens) (UniProt Q96PH1); experiment: compounds shifting NOX5 Amplex Red fluorescence – cell-based, HEK293-NOX5, NOX inhibitor project, primary screen (AID 1161); conditions: HEK293-NOX5, ionomycin, 45 min, higher = more signal
NADPH oxidase 5 (Homo sapiens), sequence (Q96PH1 whole entry, looked up): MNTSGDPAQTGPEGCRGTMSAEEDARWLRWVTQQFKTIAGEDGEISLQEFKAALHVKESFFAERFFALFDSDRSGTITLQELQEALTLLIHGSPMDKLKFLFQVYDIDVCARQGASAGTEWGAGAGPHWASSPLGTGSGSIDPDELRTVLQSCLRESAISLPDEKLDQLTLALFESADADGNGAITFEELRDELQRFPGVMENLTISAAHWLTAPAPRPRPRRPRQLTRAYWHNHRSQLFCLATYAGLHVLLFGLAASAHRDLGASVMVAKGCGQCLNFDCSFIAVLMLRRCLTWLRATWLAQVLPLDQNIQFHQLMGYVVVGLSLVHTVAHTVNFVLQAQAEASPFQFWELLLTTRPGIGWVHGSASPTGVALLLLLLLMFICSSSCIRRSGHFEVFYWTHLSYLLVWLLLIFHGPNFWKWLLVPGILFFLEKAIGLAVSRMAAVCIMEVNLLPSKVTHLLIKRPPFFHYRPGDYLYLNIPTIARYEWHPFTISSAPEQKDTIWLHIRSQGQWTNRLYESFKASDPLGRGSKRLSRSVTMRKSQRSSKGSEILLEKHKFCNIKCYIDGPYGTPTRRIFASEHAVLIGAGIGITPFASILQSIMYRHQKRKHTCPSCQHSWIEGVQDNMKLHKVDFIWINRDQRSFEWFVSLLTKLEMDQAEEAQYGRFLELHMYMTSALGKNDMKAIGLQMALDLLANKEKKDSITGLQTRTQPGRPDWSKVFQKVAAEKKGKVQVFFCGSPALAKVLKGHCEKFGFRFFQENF

[11] = compound effects on lung adenocarcinoma cell viability – A549, calcein-AM fluorescence, 48 h, basal, profiling panel (AID 1162); conditions: higher = more signal; note: test concentration not given here
[12] = compound effects on differentiated 3T3-L1 adipocyte viability – cell-based, 3T3-L1 adipocytes, calcein-AM fluorescence, 48 h, basal, profiling panel (AID 1163); conditions: 3T3-L1 adipocytes viability, higher = more signal; note: test concentration not given here
[13] = compound effects on hepatocellular carcinoma cell viability – HepG2, calcein-AM fluorescence, 48 h, basal, profiling panel (AID 1164); conditions: higher = more signal; note: test concentration not given here
[14] = compound effects on multiple myeloma cell viability – MM1S, calcein-AM fluorescence, 48 h, basal, profiling panel (AID 1165); conditions: higher = more signal; note: test concentration not given here
[15] = calcein-AM signal in unstimulated myeloma cells – cell-based, calcein-AM fluorescence, 48 h, PK04 Diversity Set, profiling panel (AID 1166); conditions: RPMI8226 myeloma viability, higher = more signal;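 note: cells grown under basal conditions without added stimulus; test concentration not given here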
[16] = JC-1 mitochondrial signal, unstimulated HepG2 cells – cell-based, JC-1 fluorescence, 24 h, 100 nL compound, profiling panel (AID 1167); conditions: HepG2 mitochondrial potential, higher = more signal; note: test concentration not given here
[17] = JC-1 mitochondrial signal, unstimulated adipocytes – cell-based, JC-1 fluorescence, 3T3-L1 adipocytes, 24 h, 100 nL compound, profiling panel (AID 1168); conditions: JC-1 mitochondrial fluorescence, higher = more signal, called active from +8 up or from −8 down; note: test concentration not given here
[18] = JC-1 mitochondrial signal, unstimulated myeloma cells – cell-based, JC-1 fluorescence, RPMI8226, 24 h, 100 nL compound, profiling panel (AID 1169); conditions: JC-1 mitochondrial potential fluorescence, higher = more signal; note: test concentration not given here
[19] = JC-1 mitochondrial signal, unstimulated MM1S myeloma – cell-based, JC-1 fluorescence, 24 h, 100 nL compound, profiling panel (AID 1170); conditions: MM1S mitochondrial potential, higher = more signal; note: test concentration not given here
[20] = resazurin metabolic signal in A549 cells – cell-based, resazurin fluorescence, 24 h, PK04 Diversity Set, profiling panel (AID 1171); conditions: A549 viability, higher = more signal, called active from +8 up or from −8 down; note: test concentration not given here

Compound	z-score [1]	composite z-score [2]	z-score [3]	z-score [4]	z-score [5]	z-score [6]	z-score [7]	z-score [8]	z-score [9]	z-score [10]	z-score [11]	z-score [12]	z-score [13]	z-score [14]	z-score [15]	z-score [16]	z-score [17]	z-score [18]	z-score [19]	z-score [20]
CN1CCc2nc(-c3ccccc3)c(-c3ccccc3)cc2C1	0.67 (inactive)	-0.0748	0.296 (inactive)	-0.0787 (inactive)	0.406 (inactive)	-0.021 (inactive)	-0.76	-0.512 (inactive)	-0.0205 (inactive)	-0.409	-0.244	0.665	0.135	0.33	0.455	0.25	-0.53 (inactive)	0.344	-0.201	0.752 (inactive)
CCN1C(=O)[C@H]2[C@H]3[C@H](O)[C@H](O)CC(=NOCC(C)C)[C@H]3CC[C@H]2C1=O	0.552 (inactive)	-0.0658	-0.135 (inactive)	-0.0288 (inactive)	-0.369 (inactive)	-0.433 (inactive)	-0.812	-5.92 (inactive)	0.358 (inactive)	-0.231	-0.124	-0.574	-0.391	0.199	0.286	-0.584	-0.977 (inactive)	0.0664	-0.86	-0.348 (inactive)
CCc1cc2c(nc1CC)CCN(CCC(C)=NO[C@@H]1O[C@H](COC(C)=O)[C@@H](OC(C)=O)[C@H](OC(C)=O)[C@H]1OC(C)=O)C2	-1.13 (inactive)	-0.0929	-0.451 (inactive)	-1.01 (inactive)	1.42 (inactive)	-1.67 (inactive)	1.83	0.0419 (inactive)	0.47 (inactive)	1.03	-0.984	0.776	-0.536	-2.58	-1.14	1.7	-0.325 (inactive)	-0.0793	0.0201	-0.223 (inactive)
O=C1C[C@@H](O)[C@@H](O)[C@@H]2[C@@H]3C(=O)N(c4ccc(F)cc4F)C(=O)[C@@H]3CC[C@H]12	-0.706 (inactive)	-0.147	-0.0503 (inactive)	0.0554 (inactive)	-0.737 (inactive)	0.06 (inactive)	0.0123	1.09 (inactive)	0.366 (inactive)	-0.158	-0.529	1.42	0.0181	-0.141	-0.0202	-0.541	-0.922 (inactive)	0.0715	0.448	-0.715 (inactive)
CC(=O)OC[C@H]1O[C@H](CC=NO[C@@H](C)c2cn([C@H](CO)Cc3ccccc3)nn2)C=C[C@@H]1OC(C)=O	-0.89 (inactive)	-0.196	-0.719 (inactive)	-0.429 (inactive)	0.656 (inactive)	-1.23 (inactive)	0.703	-2.05 (inactive)	-2.01 (inactive)	-1.41	-1.04	-0.0628	-0.453	0.548	-0.812	-0.174	-0.538 (inactive)	0.15	-0.76	0.095 (inactive)
C[C@]12CCC3c4ccc(OCC5CO5)cc4CCC3C1CC[C@@H]2O (stereo not given in full)	-0.186 (inactive)	-0.0011	24.3 (active)	7.31 (inactive)	0.269 (inactive)	0.663 (inactive)	0.25	1.44 (inactive)	-1.42 (inactive)	-1.74	0.45	0.277	0.266	-2.59	-1.06	1.15	0.121 (inactive)	0.0313	-0.046	2.25 (inactive)
O=C1[C@H]2[C@H]3[C@H](O)[C@H](O)CC(=NO[C@@H]4O[C@H](CO)[C@@H](O)[C@H](O)[C@H]4O)[C@@H]3CC[C@H]2C(=O)N1c1cccc(Oc2ccccc2)c1	-0.192 (inactive)	-0.0967	-0.612 (inactive)	-0.0313 (inactive)	0.271 (inactive)	0.0606 (inactive)	-0.263	0.614 (inactive)	1.02 (inactive)	0.544	0.161	-0.45	-0.593	0.365	-0.815	-0.655	-0.349 (inactive)	-0.277	-0.229	0.39 (inactive)
CCN1C(=O)[C@H]2[C@H]3[C@H](O)[C@H](O)CC(=NOCC[C@@H]4C=C[C@H](OC(C)=O)[C@@H](COC(C)=O)O4)[C@@H]3CC[C@H]2C1=O	-0.405 (inactive)	-0.125	0.422 (inactive)	0.329 (inactive)	-0.376 (inactive)	0.44 (inactive)	-0.401	0.0899 (inactive)	-0.0656 (inactive)	0.859	1.03	-0.286	-0.296	0.0566	-0.727	-0.301	-0.132 (inactive)	0.572	-0.306	-0.774 (inactive)
CC1(C)O[C@H]2O[C@H]([C@H](O)CON=C3[C@H]4CCn5c(=O)n(-c6ccccc6)c(=O)n5[C@H]4[C@H](O)[C@@H]4O[C@H]34)[C@H](O)[C@H]2O1	-0.169 (inactive)	-0.0375	0.246 (inactive)	0.282 (inactive)	0.267 (inactive)	0.343 (inactive)	-0.693	0.197 (inactive)	0.0828 (inactive)	-0.47	-0.359	0.104	-0.0631	0.112	0.279	-0.494	-1.12 (inactive)	0.438	0.223	0.065 (inactive)
COC(=O)[C@@H]1CC[C@H](C)[C@@H](c2ccc(C)cc2)N1C(=O)c1ccc(C=NOC[C@@H](O)[C@H]2O[C@@H]3OC(C)(C)O[C@@H]3[C@H]2O)cc1	1.44 (inactive)	0.0313	0.465 (inactive)	0.364 (inactive)	0.107 (inactive)	0.342 (inactive)	-0.924	0.659 (inactive)	0.589 (inactive)	0.417	0.685	-0.175	-0.827	-0.546	-0.525	-0.874	-0.269 (inactive)	-1	-0.732	-0.089 (inactive)
CCCNC(=O)OC[C@H]1O[C@H](CCON=C2C[C@@H](O)[C@@H](O)[C@@H]3[C@@H]4C(=O)N(CC)C(=O)[C@@H]4CC[C@@H]23)C=C[C@@H]1Oc1ccc(OC)cc1	0.599 (inactive)	0.186	1.69 (inactive)	0.584 (inactive)	-0.0328 (inactive)	0.368 (inactive)	-0.432	-0.708 (inactive)	0.471 (inactive)	-0.818	0.778	0.206	-0.652	-1.61	0.141	-1.18	-0.245 (inactive)	0.195	-0.39	-0.454 (inactive)
CC(=O)OC[C@H]1O[C@H](CC=NOC[C@@H](O)[C@H]2O[C@@H]3OC(C)(C)O[C@@H]3[C@H]2O)C=C[C@@H]1OC(C)=O	-1.11 (inactive)	0.145	0.466 (inactive)	0.274 (inactive)	0.0662 (inactive)	0.466 (inactive)	-0.549	-0.462 (inactive)	0.136 (inactive)	-0.515	0.873	-1	-0.188	0.494	-0.594	0.218	0.555 (inactive)	0.632	-0.527	0.0766 (inactive)
CCN1C(=O)[C@H]2[C@H]3[C@H](O)[C@H](O)CC(=NO[C@H](C)c4cn([C@@H]5COC[C@H]5O)nn4)[C@@H]3CC[C@H]2C1=O	-0.712 (inactive)	-0.322	2.21 (inactive)	0.76 (inactive)	0.436 (inactive)	0.564 (inactive)	-0.582	0.477 (inactive)	0.226 (inactive)	0.919	0.165	-0.736	-0.127	-0.0272	0.215	-0.407	-1.37 (inactive)	0.125	-0.11	-0.232 (inactive)
Cc1ccc2[nH]c3nc(CCCn4ccnc4-c4ccccc4)nnc3c2c1	0.369 (inactive)	0.0072	8.16 (active)	0.751 (inactive)	0.632 (inactive)	0.322 (inactive)	-0.903	-0.137 (inactive)	-0.375 (inactive)	-1.14	0.0515	0.339	-0.18	1.05	0.392	-0.807	1.1 (inactive)	0.738	-0.867	0.384 (inactive)
O=C1[C@H]2[C@H]3[C@H](O)[C@H](O)CC(=NO[C@@H]4O[C@H](CO)[C@@H](O)[C@H](O)[C@H]4O)[C@H]3CC[C@H]2C(=O)N1C[C@@H]1CCCO1	0.819 (inactive)	-0.0054	0.651 (inactive)	0.544 (inactive)	0.0197 (inactive)	0.353 (inactive)	-0.164	-2.4 (inactive)	0.513 (inactive)	0.488	0.676	-0.568	0.184	0.7	0.269	0.607	0.572 (inactive)	0.39	-1.13	-0.6 (inactive)
CC(C)CN1CCc2nc(-c3ccccc3)c3c(c2C1)CO[C@@H](C)C3	0.696 (inactive)	0.123	1.56 (inactive)	0.711 (inactive)	0.61 (inactive)	0.615 (inactive)	0.418	2.18 (inactive)	-2.08 (inactive)	0.551	1.2	-0.274	0.0114	0.639	-0.409	0.462	0.0658 (inactive)	-0.0878	0.708	-0.139 (inactive)
